Test results: the supplement of paper PMC12494721
Counter-ions that a name gives are not always drawn. Values without a mark were called inactive.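 The calls were made as follows: for the amine columns active = adjusted P below 0.05 in both replicates with a change the same way and a mean fold change under 0.8 or over 1.25; inactive = the rest.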

System: Ruminococcus gnavus DSM 108212
Test: fold change of Tryptamine concentration vs plate DMSO controls (fold change (ratio)); higher = more amine produced, active = hit call of the paper (significant change in both replicates, either direction)
Conditions: incubation time: 27 h, anaerobic, 37 °C
Summary of the method: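 In 80 µL wells, cultures of four gut bacterial strains in mGAM started at OD 0.1 before a 1:1 dilution and grew anaerobically at 37 °C for 27 h. Compounds were added to 20 µM final, except sweeteners at 50 µM final. After extraction of whole cultures with cold acetonitrile/methanol plus 0.1% formic acid and centrifugation, amines were measured by LC–triple-quadrupole MS in dynamic MRM mode against external calibration curves, with within-batch drift correction. Values give fold change over DMSO controls on the same plate, averaged across 2 biological replicates.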

| SMILES | fold change of Tryptamine concentration |
| --- | --- |
| CC1CC(OC(=O)C(O)c2ccccc2)CC(C)(C)C1 (centres undefined) [Cyclandelate] (20 µM) | 1.03 |
| COc1ccc(C(=O)CC(=O)c2ccc(C(C)(C)C)cc2)cc1 [Avobenzone] (20 µM) | 1.02 |
| Cc1nc2ccccc2n1Cc1ccc(Cl)cc1 [Chlormidazole] (20 µM) | 0.899 |
| Cn1nnnc1SCC1=C(C(=O)O)N2C(=O)[C@@H](NC(=O)[C@H](O)c3ccccc3)[C@H]2SC1 [Cefamandole sodium salt] (20 µM) | 0.141 (active) |
| CCN1CCC[C@H]1CNC(=O)c1c(O)c(Cl)cc(Cl)c1OC [Raclopride] (20 µM) | 1 |
| O=c1oc2ccccc2c(O)c1Cc1c(O)c2ccccc2oc1=O [Dicumarol] (20 µM) | 0.949 |
| S=C([S-])NCCNC(=S)[S-].S=C([S-])NCCNC(=S)[S-].[Mn+2].[Zn+2] (20 µM) | 1.12 |
| CC(NCCC(c1ccccc1)c1ccccc1)c1ccccc1 (centres undefined) [Fendiline hydrochloride] (20 µM) | 0.888 |
| Nc1ccc(S(=O)(=O)Nc2nccs2)cc1 [Sulfathiazole] (20 µM) | 1.03 |
| CC(=O)/N=c1/sc(S(N)(=O)=O)nn1C [Methazolamide] (20 µM) | 1.07 |
| Oc1ccccc1O [Catechol] (20 µM) | 0.979 |
| COc1cc(C(=O)NS(=O)(=O)c2ccccc2C)ccc1Cc1cn(C)c2ccc(NC(=O)OC3CCCC3)cc12 [Zafirlukast] (20 µM) | 0.582 (active) |
| COc1nc(N)nc2c1ncn2[C@@H]1O[C@H](CO)[C@@H](O)[C@@H]1O [Nelarabine] (20 µM) | 1.03 |
| O=C(NCc1ncc(C(F)(F)F)cc1Cl)c1c(Cl)cccc1Cl (20 µM) | 1.01 |
| CCc1oc2ccccc2c1C(=O)c1cc(Br)c(O)c(Br)c1 [Benzbromarone] (20 µM) | 0.722 (active) |
| Nc1nc(=O)[nH]cc1F [Flucytosine] (20 µM) | 0.987 |
| CC[N+](CC)(CC)CCOc1cccc(OCC[N+](CC)(CC)CC)c1OCC[N+](CC)(CC)CC [Gallamine triethiodide] (20 µM) | 1.09 |
| COc1cc(C)nc(-n2nc(C)cc2OC)n1 [Epirizole] (20 µM) | 0.971 |
| COc1ccccc1O [Guaiacol] (20 µM) | 1.05 |
| COc1cccc2c1C(=O)c1c(O)c3c(c(O)c1C2=O)C[C@@](O)(C(=O)CO)C[C@@H]3O[C@H]1C[C@H](N)[C@@H](O)[C@H](C)O1 [Epirubicin hydrochloride] (20 µM) | 0.966 |
| Cc1onc(-c2ccccc2)c1C(=O)N[C@@H]1C(=O)N2[C@@H]1SC(C)(C)[C@@H]2C(=O)O [Oxacillin sodium] (20 µM) | 0.0465 (active) |
| CCCOc1cc(N)ccc1C(=O)OCCN(CC)CC [Propoxycaine hydrochloride] (20 µM) | 1.05 |
| OC[C@H]1O[C@H](O[C@H]2O[C@H](CO)[C@@H](O)[C@H](O)[C@H]2O)[C@H](O)[C@@H](O)[C@@H]1O [Trehalose] (50 µM) | 1.09 |
| CN1[C@@H]2CC[C@H]1C[C@@H](OC(c1ccccc1)c1ccccc1)C2 [Benztropine mesylate] (20 µM) | 0.964 |
| C[C@H](CCC(=O)O)[C@H]1CC[C@H]2[C@@H]3CC[C@@H]4C[C@H](O)CC[C@]4(C)[C@H]3CC[C@]12C [Lithocholic acid] (20 µM) | 1.05 |
| CN(C)CCC=C1c2ccccc2COc2ccccc21 [Doxepin hydrochloride] (20 µM) | 0.977 |
| NC[C@H]1O[C@H](O[C@H]2[C@H](O)[C@@H](O[C@H]3O[C@H](CO)[C@@H](O)[C@H](N)[C@H]3O)[C@H](N)C[C@@H]2N)[C@H](N)C[C@@H]1O [Tobramycin] (20 µM) | 0.946 |
| CC(=O)Oc1cccc2c1C(=O)c1c(OC(C)=O)cc(C(=O)O)cc1C2=O [Diacerein] (20 µM) | 0.905 |
| CCCCc1ncc(/C=C(\Cc2cccs2)C(=O)O)n1Cc1ccc(C(=O)O)cc1 [Eprosartan mesylate] (20 µM) | 0.998 |
